Data: PubChem BioAssay (NCATS)
Values joined by “and” are separate entries in the source; they are usually repeats but may differ in a detail not shown here. Equal values may be shown once. Results filed as inconclusive are left out. Where a structure was tested more than once in an assay, its records may differ in their call. Active and inactive are the calls of the source. The call rests on the fitted dose curve; in most records, active means well fitted curve in the direction sought with a large enough effect; inconclusive means small, poorly fitted or top-dose-only effect, or another doubt; inactive means no such curve, though single readings can be large; an effect the other way counts as inactive or inconclusive.

Key:
[1] = Viability qHTS for spleen associated tyrosine kinase inhibitor (SYKi) naive MV4-11 cells (AID 1963823); further: nearly all actives have a fitted effect of over 40% in size
Summary of the method: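 Cells: MV4-11, SYK inhibitor naive, 500 per well. Treatment: library compounds, 72 hr, 37 C, 5% CO2. Read-out: CellTiter-Glo luminescence after 10 min RT.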

[2] = Viability qHTS for spleen associated tyrosine kinase inhibitor (SYKi) drug resistant MV4-11 cells (AID 1963824); further: nearly all actives have a fitted effect of over 35% in size
Summary of the method: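 SYK-inhibitor-resistant MV4-11 AML cells were seeded at 500 per well onto compound and cultured 72 hours (37 °C, 5% CO2). CellTiter-Glo was then added, and after 10 min at room temperature, luminescence gave viability.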

[3] = Quantitative highthroughput screen to assess conditional lethalithy of P12 Ichikawa cells grown in Human Plasma-Like Medium with dialyzed fetal bovine serum (HPLM+ds) (AID 1963879); conditions: Potency: viability; further: nearly all actives have a fitted effect of over 35% in size; on Viability: series mostly up to about 46 µM
Summary of the method: (§1)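 Each medium arm—HPLM with 10% dialyzed FBS, or RPMI1640 with 5 mM glucose and 10% untreated or dialyzed FBS—was screened against an 11-point, 3-fold compound titration for 48 h at 37 °C, with CellTiter-Glo luminescence as endpoint.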

[4] = Quantitative highthroughput screen to assess conditional lethalithy of P12 Ichikawa cells grown in RPMI1640 with dialyzed fetal bovine serum (RPMI+ds) (AID 1963880); conditions: Potency: P12-Ichikawa viability; further: nearly all actives have a fitted effect of over 35% in size;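 on Viability: 100% = DMSO wells and 0% = empty wells on each plate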
Summary of the method: as §1

[5] = Quantitative highthroughput screen to assess conditional lethalithy of P12 Ichikawa cells grown in RPMI1640 with untreated serum (RPMI+s) (AID 1963881); conditions: Potency: viability; further: nearly all actives have a fitted effect of over 35% in size;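 on Viability: series mostly up to about 46 µM; 100% = DMSO wells and 0% = empty wells without cells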
Summary of the method: as §1

[6] = Quantitative highthroughput screen to assess conditional lethalithy of SEM cells grown in Human Plasma-Like Medium with dialyzed fetal bovine serum (HPLM+ds) (AID 1963882); further: nearly all actives have a fitted effect of over 35% in size; on Viability: series mostly up to about 46 µM
Summary of the method: as §1

[7] = Quantitative highthroughput screen to assess conditional lethalithy of SEM cells grown in RPMI1640 with unreated serum (RPMI+s) (AID 1963883); further: nearly all actives have a fitted effect of over 35% in size;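 on Viability: 100% = DMSO wells and 0% = empty wells without cells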
Summary of the method: as §1

[8] = Quantitative highthroughput screen to assess conditional lethalithy of SEM cells grown in RPMI1640 with dialyzed fetal bovine serum (RPMI+ds) (AID 1963884); further: nearly all actives have a fitted effect of over 35% in size;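 on Viability: series mostly up to about 46 µM; 100% = DMSO control wells and 0% = empty wells without cells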
Summary of the method: as §1

[9] = Cellular viability qHTS for adrenocortical cancer (ACC) cell line SW-13 (AID 1963989); conditions: SW-13 ACC cells viability, CellTiter-Glo, 48 h; activity (max response): stronger effect = lower value; further: nearly all actives have a fitted effect of over 65% in size;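 on activity (max response): cells grown in serum-free medium with ITS supplement; on the % scale 0 is the no-effect control and ±100 the full control effect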
Summary of the method: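 Viability was read as CellTiter-Glo luminescence after 48 h compound treatment (up to 46 uM final) of SW-13 cells grown serum-free; titration curves were fit with a four-parameter logistic model to give IC50 and efficacy.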

[10] = Quantitative highthroughput screen to assess conditional lethalithy of NOMO1 cells grown in Human Plasma-Like Medium with dialyzed fetal bovine serum (HPLM+ds) (AID 1963878); further: nearly all actives have a fitted effect of over 35% in size
Summary of the method: as §1

[11] = Cellular viability qHTS for adrenocortical cancer (ACC) cell line NCI-H295R (AID 1963990); further: nearly all actives have a fitted effect of over 60% in size
Summary of the method: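 CellTiter-Glo ATP luminescence, read 48 h after compound addition, measured viability of NCI-H295R adrenocortical cells grown serum-free with ITS. Final concentrations spanned up to 46 uM. Data normalized to DMSO and doxorubicin, fitted for IC50 and maximal response.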
Potency means the concentration at half of the fitted maximal effect.

Compound: CN[C@@H]1CN(c2ccc3c(=O)c(C(=O)O)cn(-c4nccs4)c3n2)C[C@@H]1OC
- Potency [1]: 0.407 µM (active)
- Potency [2]: 0.512 µM (active)
- Potency [3]: 14.4 µM (active)
- Potency [4]: 8.12 µM (active)
- Potency [5]: 6.45 µM (active)
- Potency [6]: 6.45 µM (active)
- Potency [7]: 1.44 µM (active)
- Potency [8]: 2.04 µM (active)

Compound: O=C(Nc1ccc(OC(F)(F)F)cc1)c1sccc1NCc1ccnc2ccccc12
- Potency [1]: 5.25 µM (active) and 5.17 µM (active)
- Potency [2]: 4.68 µM (active) and 5.8 µM (active)
- Potency [3]: 0.469 µM (active)
- Potency [4]: 2.35 µM (active)
- Potency [5]: 2.35 µM (active)
- Potency [6]: 2.96 µM (active)
- Potency [7]: 2.96 µM (active)
- Potency [8]: 7.43 µM (active)
- activity (max response) [9]: -29.8% (inactive)

Compound: OC(c1cc(C(F)(F)F)nc2c(C(F)(F)F)cccc12)C1CCCCN1 (configuration not stated)
- Potency [1]: 18.6 µM (active)
- Potency [2]: 9.34 µM (active)
- Potency [10]: 23.5 µM (active)
- Potency [9]: 22.4 µM (active)
- Potency [11]: 25.1 µM (active)

Compound: c1nc2nc(Nc3ccc(N4CCOCC4)cc3)nc(NC3CCCCC3)c2[nH]1
- Potency [1]: 224 nM (active) and 209 nM (active)
- Potency [2]: 317 nM (active) and 366 nM (active)
- Potency [10]: 14.8 µM (active)
- Potency [3]: 3.32 µM (active)
- Potency [5]: 2.64 µM (active)
- Potency [7]: 2.35 µM (active)
- Potency [8]: 2.35 µM (active)
- Potency [11]: 2.82 µM (active)

Compound: CN1CCN(c2cc(C(=O)Nc3ccc4c(c3)-c3c(c(C(N)=O)nn3-c3ccc(F)cc3)CC4)c(Cl)cn2)CC1
- Potency [1]: 4.11 µM (active)
- Potency [2]: 2.59 µM (active)
- Potency [10]: 26.4 µM (active)
- Potency [6]: 23.5 µM (active)
- activity (max response) [9]: -15.3% (inactive)
- Potency [11]: 25.1 µM (active)

Compound: CC1CCC(C(=O)N(c2cc(C#CC(C)(C)C)sc2C(=O)O)C2CCC(O)CC2)CC1 (configuration not stated)
- Potency [1]: 16.4 µM (active)
- Potency [2]: 11.8 µM (active) and 14.6 µM (active)
- Potency [10]: 5.26 µM (active)

Compound: NC(=NCCCCCCN=C(N)N=C(N)Nc1ccc(Cl)cc1)N=C(N)Nc1ccc(Cl)cc1
- Potency [1]: 2.35 µM (active)
- Potency [2]: 2.63 µM (active)
- Potency [3]: inactive
- Potency [5]: 20.9 µM (active)
- Potency [9]: 3.98 µM (active)
- Potency [11]: 17.8 µM (active)

Compound: C[C@@]1(C(=O)Nc2ccc(F)nc2)CCCN1c1nc(Nc2cc(C3CC3)[nH]n2)c2cccn2n1
- Potency [1]: 1.46 µM (active)
- Potency [2]: 1.84 µM (active)
- Potency [3]: 2.96 µM (active)
- Potency [5]: 2.96 µM (active)
- Potency [6]: 4.18 µM (active)
- Potency [8]: 3.32 µM (active)
- Potency [11]: 0.199 µM (active)

Compound: Oc1ccc([C@@H]2Oc3ccc(O)cc3[C@@H]3CCC[C@@H]32)cc1
- Potency [1]: 5.8 µM (active)
- Potency [2]: 4.61 µM (active)
- Potency [3]: 13.2 µM (active)
- Potency [5]: 11.8 µM (active)
- Potency [8]: 10.5 µM (active)
- Potency [11]: 7.08 µM (active)

Compound: COc1cc(-c2nn(C3CCC(N4CCN(C(C)=O)CC4)CC3)c3ncnc(N)c23)ccc1NC(=O)c1cc2ccccc2n1C (configuration not stated)
- Potency [1]: inactive and 2.63 µM (active)
- Potency [2]: 2.95 µM (active)
- Potency [3]: inactive
- Potency [4]: inactive
- Potency [5]: inactive
- Potency [6]: inactive
- Potency [7]: inactive
- Potency [8]: inactive
- activity (max response) [9]: -14.1% (inactive)
- Potency [11]: inactive

Compound: Cc1c(CN2CCN(S(C)(=O)=O)CC2)sc2c(N3CCOCC3)nc(-c3cnc(N)nc3)nc12
- Potency [1]: 0.146 µM (active)
- Potency [2]: 0.366 µM (active)
- Potency [3]: 0.418 µM (active)
- Potency [9]: 0.891 µM (active)
- Potency [11]: 0.794 µM (active)

Compound: CC(C)(O)CNc1nc(Nc2ccnc(C(F)(F)F)c2)nc(-c2cccc(C(F)(F)F)n2)n1
- Potency [1]: 14.8 µM (active)
- Potency [2]: 14.8 µM (active)
- Potency [3]: 2.95 µM (active)
- Potency [4]: 2.95 µM (active)
- Potency [5]: 2.95 µM (active)
- Potency [8]: 3.31 µM (active)

Compound: O=C(Nc1cccc(C(F)(F)F)c1)Nc1cc(S(=O)(=O)NC2CC2)ccc1-c1ccsc1
- Potency [1]: 14.8 µM (active)
- Potency [2]: 7.42 µM (active)
- Potency [3]: inactive
- Potency [9]: 28.2 µM (active)
- Potency [11]: 31.6 µM (active)

Compound: Oc1cc(-c2nc(-c3ccccc3)[nH]c2-c2ccncc2)ccc1Cl
- Potency [1]: 6.51 µM (active)
- Potency [2]: 5.9 µM (active) and 3.66 µM (active)
- Potency [3]: 16.6 µM (active)
- Potency [6]: inactive
- Potency [9]: 17.8 µM (active)
- Potency [11]: 28.2 µM (active)

Compound: Cn1cnc2c(F)c(Nc3ccc(Br)cc3F)c(C(=O)NOCCO)cc21
- Potency [1]: 0.206 µM (active)
- Potency [2]: 0.146 µM (active)
- Potency [3]: inactive
- Potency [4]: inactive
- Potency [5]: inactive
- Potency [9]: 17.8 µM (active)
- Potency [11]: inactive

Compound: Cn1cnc(-c2cc3nccc(Oc4ccc(NC(=S)NC(=O)Cc5ccccc5)cc4F)c3s2)c1
- Potency [1]: 0.0259 µM (active)
- Potency [2]: 36.6 nM (active) and 166 nM (active)
- Potency [3]: 23.5 µM (active)
- Potency [4]: 18.7 µM (active)
- Potency [5]: 18.7 µM (active)
- Potency [6]: 0.59 µM (active)
- Potency [7]: 1.18 µM (active)
- Potency [8]: 0.0662 µM (active)
- Potency [9]: 22.4 µM (active)
- Potency [11]: 14.1 µM (active)
